Experiment [1] concerns the target human Matrix Metalloproteinase-9 (MMP9), MMP9 (gene 4318) (UniProt P14780). In words: NVS_ENZ_hMMP9: NovaScreen (NVS) Enzymatic Assay for human Matrix Metalloproteinase-9 (MMP9) (AID 2283190).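 Also: cell-free recombinant MMP9 protease activity read by fluorescent substrate signal; active means inhibition seen as loss of fluorescence signal versus DMSO.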 In short, it runs like this:
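Cell-free recombinant MMP9 enzyme activity measured by fluorescence intensity 1 h after dosing. Primary screen in duplicate at 25 uM, actives followed in concentration series; loss of signal relative to DMSO.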

For experiment [2], the target named is human Caspase 5 (CASP5), CASP5 (gene 838) (UniProt P51878). In words: NVS_ENZ_hCASP5: NovaScreen (NVS) Enzymatic Assay for human Caspase 5 (CASP5) (AID 2283137). The procedure, abridged:
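Chemicals were first tested in duplicate at 25 uM against recombinant caspase 5 from E. coli. Activity was read by fluorescence intensity 2 hours after dosing. Those passing a preset inhibition threshold were retested in singleton concentration-response up to 50 uM.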

The target in experiment [3] is human Dual Specificity Protein Phosphatase 3 (DUSP3), DUSP3 (gene 1845) (UniProt P51452). In words: NVS_ENZ_hDUSP3: NovaScreen (NVS) Enzymatic Assay for human Dual Specificity Protein Phosphatase 3 (DUSP3) (AID 2283152). The procedure, abridged: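 Cell-free fluorescence-intensity enzyme activity assay with recombinant protein and substrate; loss of signal fitted relative to DMSO baseline. Primary screen in duplicate at 25 uM, actives then run in concentration series; measured 0 h after dosing.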
human Dual Specificity Protein Phosphatase 3 (DUSP3), DUSP3 (gene 1845), sequence (P51452 whole entry, looked up): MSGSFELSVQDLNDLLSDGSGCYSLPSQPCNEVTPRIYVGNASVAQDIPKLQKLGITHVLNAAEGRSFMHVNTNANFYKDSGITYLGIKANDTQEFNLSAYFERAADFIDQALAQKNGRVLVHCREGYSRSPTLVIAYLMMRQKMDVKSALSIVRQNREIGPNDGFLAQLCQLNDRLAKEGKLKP

In experiment [4] the target is human Neurokinin, NK2 Receptor, TACR2 (gene 6865) (UniProt P21452). In words: NVS_GPCR_hNK2: NovaScreen (NVS) G Protein-Coupled Receptor Assay for human Neurokinin, NK2 Receptor (AID 2283278).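 Also: actives reduce bound radioligand signal relative to DMSO baseline.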 In short, it runs like this:
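Radioligand binding on membranes from CHO cells expressing receptor, filter-based scintillation read 4 h after dosing. Initial duplicate screen at 25 uM, actives in concentration series; loss of signal versus DMSO.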

Experiment [5] has as its target human Opioid Receptor Mu (Opiate Mu), OPRM1 (gene 4988) (UniProt P35372). In words: NVS_GPCR_hOpiate_mu: NovaScreen (NVS) G Protein-Coupled Receptor Assay for human Opioid Receptor Mu (Opiate Mu) (AID 2283290).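 Also: hits lower bound tracer signal versus DMSO meaning displacement of the ligand.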 The procedure, abridged:
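Radioligand displacement binding on membranes from CHO cells expressing the receptor, 2.5 h after dosing, filter-based scintillation counting; loss of signal vs DMSO baseline. Screened in duplicate at 25 uM, actives then run in concentration series.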

The nature of experiment [6]: STM_H9_OrnCyssISnorm_ratio: Stemina devTOX quickPredict H9 human embryonic stem cell (hESC)-based Assay for Ornithine (ORN):Cystine (CYSS) Ratio (AID 2283714). The procedure, abridged: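 Ratio of internal-standard-normalized ornithine to cystine, measured by UPLC-HRMS in spent media from the last 24 h. H9 cells kept pluripotent, dosed 72 h with daily media and compound renewal; DMSO 0.1% serves as baseline.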

The subject of experiment [7] is guinea pig Dopamine Transporter (DAT), gene 100714898. In words: NVS_TR_gDAT: NovaScreen (NVS) Transporter Assay for guinea pig Dopamine Transporter (DAT) (AID 2283369).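 Also: active compounds lower bound radioligand signal relative to DMSO.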 In short, it runs like this:
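Scintillation counts of filter-retained radioligand report binding to guinea pig striatal membranes after 2 h. Activity scored as signal loss relative to DMSO, first at 25 uM in duplicate, then in concentration series to 50 uM.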

Experiment [8] addresses human Norepinephrine Transporter (NET), SLC6A2 (gene 6530) (UniProt P23975). In words: NVS_TR_hNET: NovaScreen (NVS) Transporter Assay for human Norepinephrine Transporter (NET) (AID 2283377).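 Also: cell-free membrane protein extracted from CHO cells expressing human NET; displacement of radioligand from human NET seen as loss of scintillation signal.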 The procedure, abridged: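 Single-concentration duplicate screen at 25 uM, then concentration-response for actives; displacement of specific radioligand from human NET in CHO membrane extracts, filter-based scintillation detection at 1 h relative to DMSO.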

Experiment [9] can be described thus: CEETOX_H295R_ANDR: CeeTox H295R High-throughput Steroidogenesis Assay for Androstenedione (ANDR) (AID 2283436; active = hit-call score of the fitted dose curve at least 0.9, where 1 is the maximum; inactive = score below 0.9). To be noted: actives raise or lower the signal. The procedure, abridged: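 Medium from 48 h chemical-treated H295R adrenal cells was extracted with MTBE and androstenedione measured by LC-MS/MS. Activity was fit in both directions relative to DMSO. Cytotoxic concentrations were re-tested after dilution until MTT viability reached ≥70%.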

Experiment [10] can be described thus: CEETOX_H295R_TESTO: CeeTox H295R High-throughput Steroidogenesis Assay for Testosterone (TESTO) (AID 2283457; active = hit-call score of the fitted dose curve at least 0.9, where 1 is the maximum; inactive = score below 0.9). To be noted: actives raise or lower the signal. The procedure, abridged:
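H295R, passage ≤10, 48 h dosing; media extracted with MTBE → HPLC-MS/MS for testosterone; 7-pt standard curve sets LLOQ/ULOQ; bidirectional fit vs DMSO; MTT viability same wells.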

For experiment [11], the target named is human Beta-secretase (BACE), BACE1 (gene 23621) (UniProt P56817). In words: NVS_ENZ_hBACE: NovaScreen (NVS) Enzymatic Assay for human Beta-secretase (BACE) (AID 2283140).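 Also: hits are inhibitors that reduce fluorescent substrate signal versus DMSO.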 The procedure, abridged:
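Fluorescence intensity read-out of protease activity defines this endpoint; signal loss relative to DMSO baseline marks inhibition. Recombinant enzyme from SF9 cells, cell-free format, 1 h exposure. Single-concentration duplicate screen (25 uM) precedes concentration-series follow-up.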

In experiment [12] the target is human Vascular Endothelial Growth Factor Receptor 1 (VEGFR1), FLT1 (gene 2321) (UniProt P17948). In words: NVS_ENZ_hVEGFR1: NovaScreen (NVS) Enzymatic Assay for human Vascular Endothelial Growth Factor Receptor 1 (VEGFR1) (AID 2283226). In short, it runs like this:
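Kinase activity of recombinant human VEGFR1 was read by fluorescence after electrophoretic separation of product from substrate, 1 h post-dosing; initial duplicate single-point testing at 25 uM, followed by concentration-series follow-up, with DMSO as baseline.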

Experiment [13] has as its target sheep Cyclooxygenase-1 (Cox1), PTGS1 (gene 443551) (UniProt P05979). In words: NVS_ENZ_oCOX1: NovaScreen (NVS) Enzymatic Assay for sheep Cyclooxygenase-1 (Cox1) (AID 2283239).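 Also: actives reduce cyclooxygenase activity so potencies are for inhibitors.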 In short, it runs like this:
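Absorbance read-out of cyclooxygenase activity in a cell-free preparation from sheep seminal vesicles, taken 0.66 hour after dosing. Initial testing was in duplicate at 25 uM, and confirmatory testing was run in concentration series.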

The target of experiment [14] is human CYP1A2, CYP1A2 (gene 1544) (UniProt P05177). In words: NVS_ADME_hCYP1A2: NovaScreen (NVS) CYP450-related Enzyme Activity (ADME) Assay for human CYP1A2 (AID 2283102). The procedure, abridged: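 rec. hCYP1A2 (insect cells), cell-free; fluorogenic substrate; 0.5 h; FI read. Baseline = acetonitrile; signal loss = inhibition. 10 uM duplicate primary → conc. series for actives.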

Experiment [15] deals with human Aurora Kinase A - serine/threonine-protein Kinase 6 (AurA), AURKA (gene 6790) (UniProt O14965). In words: NVS_ENZ_hAurA: NovaScreen (NVS) Enzymatic Assay for human Aurora Kinase A - serine/threonine-protein Kinase 6 (AurA) (AID 2283142). In short, it runs like this:
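Recombinant human AurA activity read by fluorescence after mobility-shift separation of product from substrate; 1 hour incubation. Chemicals first run in duplicate at 25 uM, then concentration series to 50 uM if over threshold; fitted relative to DMSO.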

In the next experiment the target is CDK2 (gene 1017) (UniProt P24941). In words: NVS_ENZ_hCDK2: NovaScreen (NVS) Enzymatic Assay for human Cyclin-Cependent Kinase 2 (CDK2) (AID 2283144). In short, it runs like this: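 Compounds screened in duplicate at 25 uM, then in singleton concentration-response to a maximum of 50 uM, against recombinant CDK2; kinase activity read 1 hr after dosing by fluorescence with mobility-shift separation of substrate and product.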

The target of experiment [16] is human Fibroblast Growth Factor Receptor 1 (FGFR1), FGFR1 (gene 2260) (UniProt P11362). In words: NVS_ENZ_hFGFR1: NovaScreen (NVS) Enzymatic Assay for human Fibroblast Growth Factor Receptor 1 (FGFR1) (AID 2283159). The procedure, abridged: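 Cell-free recombinant kinase with fluorescent substrate, product separated by electrophoretic mobility shift; read 1 hour after dosing, loss of signal relative to DMSO. Initial screen in duplicate at 25 uM, actives followed in concentration series.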
human Fibroblast Growth Factor Receptor 1 (FGFR1), FGFR1 (gene 2260), sequence (P11362 whole entry, looked up): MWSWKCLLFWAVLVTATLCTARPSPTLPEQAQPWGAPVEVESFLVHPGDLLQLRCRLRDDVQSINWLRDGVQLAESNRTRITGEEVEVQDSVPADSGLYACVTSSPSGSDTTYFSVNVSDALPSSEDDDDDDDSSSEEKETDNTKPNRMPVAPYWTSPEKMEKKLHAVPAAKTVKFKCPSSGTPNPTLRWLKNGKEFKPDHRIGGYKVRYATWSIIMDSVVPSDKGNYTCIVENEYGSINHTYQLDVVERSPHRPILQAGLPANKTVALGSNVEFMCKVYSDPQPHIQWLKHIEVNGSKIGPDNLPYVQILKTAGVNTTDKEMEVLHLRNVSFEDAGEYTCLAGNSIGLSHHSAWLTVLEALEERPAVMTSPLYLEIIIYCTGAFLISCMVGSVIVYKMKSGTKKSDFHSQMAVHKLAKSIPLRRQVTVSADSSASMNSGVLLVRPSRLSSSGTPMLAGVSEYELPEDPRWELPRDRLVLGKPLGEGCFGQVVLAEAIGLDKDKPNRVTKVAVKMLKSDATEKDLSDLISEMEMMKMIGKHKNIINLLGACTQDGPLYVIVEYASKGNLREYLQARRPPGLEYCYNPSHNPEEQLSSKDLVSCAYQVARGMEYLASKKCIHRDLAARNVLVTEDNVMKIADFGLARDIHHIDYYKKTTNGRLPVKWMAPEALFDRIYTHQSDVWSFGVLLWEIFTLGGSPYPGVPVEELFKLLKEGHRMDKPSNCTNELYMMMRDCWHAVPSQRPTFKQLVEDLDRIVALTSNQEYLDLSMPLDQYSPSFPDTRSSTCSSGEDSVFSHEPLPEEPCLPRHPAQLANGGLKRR

The target of experiment [17] is human c-Jun N-terminal Kinases (JNK2), MAPK9 (gene 5601) (UniProt P45984). In words: NVS_ENZ_hJNK2: NovaScreen (NVS) Enzymatic Assay for human c-Jun N-terminal Kinases (JNK2) (AID 2283171). In short, it runs like this:
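Chemicals first tested in duplicate at 25 uM, then in singleton concentration series up to 50 uM, against extracted JNK2 enzyme. Activity loss read by fluorescence with mobility-shift separation 1 h post-dose; DMSO baseline.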

Experiment [18] addresses Nuclear receptor subfamily 1 group I member 2 (Homo sapiens) (UniProt O75469). In words: NVS_NR_hPXR: NovaScreen (NVS) Nuclear Receptor Binding Assay for human Pregnane X Receptor (PXR) (AID 2283365).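 Also: a drop in FRET signal versus DMSO baseline means the compound binds.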 In short, it runs like this:
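Human PXR protein, cell-free; compound added, incubated 2 h, TR-FRET read. Signal decrease vs DMSO = binding. Screened 25 uM duplicate, actives re-run as dilution series.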

Experiment [19] in a line: CCTE_Deisenroth_AIME_384WELL_CTox_Active: Cytotoxicity Assessment (CTOX) in CCTE's 384-well Estrogen Receptor Transactivation Assay with AIME metabolic competence (metabolism positive), Deisenroth Lab (AID 2284037).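 Also: chemicals first conditioned 2 h by alginate-bound induced rat liver S9 before cells; activity means signal loss indicating cell death.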 In short, it runs like this: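 Cytotoxicity in VM7Luc4E2 breast cells, 24 hour, measured as protease-substrate fluorescence loss, after 2-hour metabolic conditioning with induced rat hepatic S9 in alginate microspheres. Concentrations 0.002 - 200 uM, 10 points, bidirectional fitting.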

Results filed as inconclusive are left out. Calls of active or inactive are those of the source. The calls were made as follows, unless noted: active = hit-call score of the fitted dose curve at least 0.9, where 1 is the maximum; inconclusive = response in the unintended direction; inactive = score below 0.9.

Nuclear receptor subfamily 1 group I member 2 (Homo sapiens), sequence (O75469 whole entry, looked up): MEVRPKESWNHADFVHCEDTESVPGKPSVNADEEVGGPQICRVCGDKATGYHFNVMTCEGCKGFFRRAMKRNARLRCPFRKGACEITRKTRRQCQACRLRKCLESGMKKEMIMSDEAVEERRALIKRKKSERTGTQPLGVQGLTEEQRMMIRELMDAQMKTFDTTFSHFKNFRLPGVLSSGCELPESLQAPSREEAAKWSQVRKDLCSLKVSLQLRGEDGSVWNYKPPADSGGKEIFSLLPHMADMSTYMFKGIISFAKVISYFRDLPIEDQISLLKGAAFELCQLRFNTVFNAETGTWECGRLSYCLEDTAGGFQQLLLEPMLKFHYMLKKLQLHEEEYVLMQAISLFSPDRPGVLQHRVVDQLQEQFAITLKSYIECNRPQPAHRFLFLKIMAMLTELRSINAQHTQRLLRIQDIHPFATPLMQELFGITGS
human Norepinephrine Transporter (NET), SLC6A2 (gene 6530), sequence (P23975 whole entry, looked up): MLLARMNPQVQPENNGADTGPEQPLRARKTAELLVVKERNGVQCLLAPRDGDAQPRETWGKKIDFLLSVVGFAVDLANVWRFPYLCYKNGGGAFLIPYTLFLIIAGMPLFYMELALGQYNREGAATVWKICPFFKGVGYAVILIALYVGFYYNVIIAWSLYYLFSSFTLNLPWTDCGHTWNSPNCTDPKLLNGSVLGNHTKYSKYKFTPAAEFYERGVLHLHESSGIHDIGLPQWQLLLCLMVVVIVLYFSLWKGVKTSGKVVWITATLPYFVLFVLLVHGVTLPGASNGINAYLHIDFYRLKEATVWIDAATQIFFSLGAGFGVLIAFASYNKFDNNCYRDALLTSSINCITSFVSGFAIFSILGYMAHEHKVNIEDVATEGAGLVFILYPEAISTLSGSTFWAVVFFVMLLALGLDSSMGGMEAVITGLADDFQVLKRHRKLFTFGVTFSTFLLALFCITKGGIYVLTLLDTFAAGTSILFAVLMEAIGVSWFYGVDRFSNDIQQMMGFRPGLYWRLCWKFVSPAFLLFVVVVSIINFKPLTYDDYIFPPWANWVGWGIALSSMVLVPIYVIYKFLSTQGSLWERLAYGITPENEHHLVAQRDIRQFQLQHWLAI
human Caspase 5 (CASP5), CASP5 (gene 838), sequence (P51878 whole entry, looked up): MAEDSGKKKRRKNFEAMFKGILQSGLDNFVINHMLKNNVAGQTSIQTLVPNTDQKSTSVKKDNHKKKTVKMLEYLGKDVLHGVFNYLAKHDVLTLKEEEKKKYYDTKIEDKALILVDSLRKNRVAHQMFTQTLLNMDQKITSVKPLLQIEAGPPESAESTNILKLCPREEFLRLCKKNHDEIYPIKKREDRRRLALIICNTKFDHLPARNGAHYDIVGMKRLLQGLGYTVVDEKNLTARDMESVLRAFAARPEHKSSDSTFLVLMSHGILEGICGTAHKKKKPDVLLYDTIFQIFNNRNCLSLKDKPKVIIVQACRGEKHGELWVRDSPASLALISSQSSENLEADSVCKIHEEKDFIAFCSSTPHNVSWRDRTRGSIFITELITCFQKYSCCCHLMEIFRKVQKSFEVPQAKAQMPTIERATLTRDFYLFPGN
human Beta-secretase (BACE), BACE1 (gene 23621), sequence (P56817 whole entry, looked up): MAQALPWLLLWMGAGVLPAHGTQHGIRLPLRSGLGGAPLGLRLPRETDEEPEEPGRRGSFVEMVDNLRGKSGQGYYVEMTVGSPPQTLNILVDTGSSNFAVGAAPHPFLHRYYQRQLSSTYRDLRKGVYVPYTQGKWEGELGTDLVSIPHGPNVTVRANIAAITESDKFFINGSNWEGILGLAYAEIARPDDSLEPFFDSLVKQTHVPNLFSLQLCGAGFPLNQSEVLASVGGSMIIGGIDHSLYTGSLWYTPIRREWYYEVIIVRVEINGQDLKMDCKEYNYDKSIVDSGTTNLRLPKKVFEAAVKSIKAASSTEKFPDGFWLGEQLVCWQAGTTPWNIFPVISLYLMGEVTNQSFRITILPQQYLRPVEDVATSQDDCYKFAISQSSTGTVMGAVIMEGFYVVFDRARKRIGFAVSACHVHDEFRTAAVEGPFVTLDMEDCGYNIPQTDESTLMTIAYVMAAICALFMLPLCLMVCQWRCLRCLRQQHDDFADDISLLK
human Aurora Kinase A - serine/threonine-protein Kinase 6 (AurA), AURKA (gene 6790), sequence (O14965 whole entry, looked up): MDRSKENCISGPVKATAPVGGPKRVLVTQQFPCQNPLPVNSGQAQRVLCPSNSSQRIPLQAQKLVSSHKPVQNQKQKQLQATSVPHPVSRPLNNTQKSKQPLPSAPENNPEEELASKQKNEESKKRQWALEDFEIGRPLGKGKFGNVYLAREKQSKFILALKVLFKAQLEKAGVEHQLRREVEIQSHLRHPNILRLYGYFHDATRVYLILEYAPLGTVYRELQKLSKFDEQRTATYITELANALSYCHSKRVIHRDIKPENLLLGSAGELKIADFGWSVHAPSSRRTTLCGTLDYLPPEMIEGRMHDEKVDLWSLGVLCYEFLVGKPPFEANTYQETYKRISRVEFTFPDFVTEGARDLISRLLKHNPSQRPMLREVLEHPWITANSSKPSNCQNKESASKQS
human Neurokinin, NK2 Receptor, TACR2 (gene 6865), sequence (P21452 whole entry, looked up): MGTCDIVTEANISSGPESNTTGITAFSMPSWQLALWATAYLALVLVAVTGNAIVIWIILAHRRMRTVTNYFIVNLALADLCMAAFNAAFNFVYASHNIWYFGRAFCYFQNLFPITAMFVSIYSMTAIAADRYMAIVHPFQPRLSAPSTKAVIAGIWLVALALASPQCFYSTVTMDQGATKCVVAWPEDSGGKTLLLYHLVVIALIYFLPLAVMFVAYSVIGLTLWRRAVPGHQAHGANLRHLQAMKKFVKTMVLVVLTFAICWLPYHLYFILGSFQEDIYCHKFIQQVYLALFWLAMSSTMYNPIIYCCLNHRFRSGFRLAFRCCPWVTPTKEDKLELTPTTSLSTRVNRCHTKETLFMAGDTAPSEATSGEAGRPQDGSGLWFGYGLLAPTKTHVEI
sheep Cyclooxygenase-1 (Cox1), PTGS1 (gene 443551), sequence (P05979 whole entry, looked up): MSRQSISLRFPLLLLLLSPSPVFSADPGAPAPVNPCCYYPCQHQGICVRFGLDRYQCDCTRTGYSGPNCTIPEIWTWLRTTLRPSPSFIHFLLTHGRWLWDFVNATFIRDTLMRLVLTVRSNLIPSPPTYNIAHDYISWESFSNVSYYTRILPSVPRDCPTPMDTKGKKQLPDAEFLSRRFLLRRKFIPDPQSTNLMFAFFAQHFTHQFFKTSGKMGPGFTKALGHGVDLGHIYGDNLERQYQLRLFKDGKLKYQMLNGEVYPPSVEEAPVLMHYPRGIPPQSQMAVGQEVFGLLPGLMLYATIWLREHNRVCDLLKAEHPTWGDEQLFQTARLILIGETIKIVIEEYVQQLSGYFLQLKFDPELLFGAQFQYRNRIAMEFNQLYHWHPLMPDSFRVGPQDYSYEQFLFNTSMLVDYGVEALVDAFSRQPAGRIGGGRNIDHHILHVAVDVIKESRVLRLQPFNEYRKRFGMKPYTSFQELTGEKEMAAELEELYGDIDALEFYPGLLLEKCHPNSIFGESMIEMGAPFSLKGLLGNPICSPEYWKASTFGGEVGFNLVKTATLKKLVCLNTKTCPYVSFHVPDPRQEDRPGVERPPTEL
human c-Jun N-terminal Kinases (JNK2), MAPK9 (gene 5601), sequence (P45984 whole entry, looked up): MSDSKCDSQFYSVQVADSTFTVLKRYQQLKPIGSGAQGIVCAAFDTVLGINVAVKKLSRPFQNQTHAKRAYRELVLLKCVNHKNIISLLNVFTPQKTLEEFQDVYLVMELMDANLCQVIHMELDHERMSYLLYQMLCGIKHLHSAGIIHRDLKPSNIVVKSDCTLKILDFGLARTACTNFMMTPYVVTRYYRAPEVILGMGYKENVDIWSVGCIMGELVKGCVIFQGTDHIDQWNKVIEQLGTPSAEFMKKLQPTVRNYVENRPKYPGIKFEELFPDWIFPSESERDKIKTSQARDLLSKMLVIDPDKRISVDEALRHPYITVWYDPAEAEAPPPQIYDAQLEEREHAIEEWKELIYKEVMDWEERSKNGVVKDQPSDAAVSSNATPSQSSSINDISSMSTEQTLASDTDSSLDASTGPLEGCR

Usually AC50 stands for the concentration giving half of the maximal activity seen. On to `CC=Cc1ccc2c(c1)OCO2`, for which the AC50 in experiment [1] was 5.42 µM (active).

Turning to `O=C1C(Cl)=C(Cl)C(=O)C(Cl)=C1Cl`, the AC50 was 0.148 µM (active) in experiment [2], 1.19 µM (active) in [3], 1.07 µM (active) in experiment [4] and 4.48 µM (active) in [5]. In experiment [6], the outcome was inactive.

Take `CC(C)(C)C(O)C(Oc1ccc(-c2ccccc2)cc1)n1cncn1` (configuration not stated): the AC50 in experiment [7] was 18 µM (active); in experiment [8], 25 µM (active); in [9], 0.114 µM (active). Further, the outcome in experiment [10] was inactive.

In the case of `CC(C)COP(=O)(OCC(C)C)OCC(C)C`, the call in experiment [11] was inactive.

`BrCBr`: in experiment [12], the compound was classed as inactive.

In the case of `c1ccc(Nc2ccc3ccccc3c2)cc1`, the call in [13] was inactive.

For the compound `N#CCCCCC#N`, the outcome (in experiment [14]; in experiment [15]; in the experiment with CDK2 (gene 1017); in experiment [16]; in experiment [17]) was inactive.

`CC(C)(c1cc(Cl)c(O)c(Cl)c1)c1cc(Cl)c(O)c(Cl)c1`: the AC50 in experiment [18] is 5.12 µM (active); in [19] it was 159 µM (active).

In the case of `C=CCN(CC=C)C(=O)C(Cl)Cl`, the result in [19] was inactive.

With `CCc1cccc(C)c1N(C(=O)CCl)[C@@H](C)COC`, the half-maximal activity concentration (AC50) in experiment [18] is 5.91 µM (active).
